In the library only some 19% were active in any assay of this set; here they are far more common.
IL-1B inflam inh – inflammasome signaling inhibition, IL-1 beta readout; THP-1 LPS/ATP IL-1B secretion, AlphaLISA, 16 h; hits give low values; activity change, % at 57.5 µM; 360,000 tested, 4.7% active; in the data active means activity change below about -50%; inconclusive means mostly about -30% to -49%
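Secreted IL-1B measured by AlphaLISA bead assay after 16 h compound exposure of THP-1 cells; compounds (final up to 57.5 uM) added 1 h before LPS (250 ng/mL) and ATP (1.25 mM) stimulation; lower signal means less secretion.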
HT1080 IDH1KD tx – HT-1080 IDH1 knockdown cell toxicity (counter line); HT-1080 IDH1 knockdown viability, ATP luminescence, 48 h; Potency, µM (series often up to 46.1 µM), without a hit: at the highest dose activity, negative = toxicity, hits mostly cytotoxic; 360,000 tested, 2% active; AID 686971;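 further: potency means the concentration at half of the fitted maximal effect; 0% = DMSO wells and -100% = cell-free medium wells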
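Viability of IDH1-knockdown HT-1080 fibrosarcoma cells was assessed by CellTiter-Glo after 48 h at 37 °C with titrated compound; concentration-effect curves were classified by fit quality and response size.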
TDP1 cell CPT – growth inhibition of DT40 Tdp1-/-;hTDP1 cells with camptothecin (screen for TDP1 inhibitors) | chicken DT40 Tdp1-/-;hTDP1 cells + 20 nM CPT, ATP luminescence, 48 h | Potency, µM (doses to about 46.2 µM), for the others: at the top dose activity change, negative = growth inhibition, most hits filed as inhibitors | 420,000 tested, 12% active | AID 686979; further: potency means the concentration at half of the fitted maximal effect; nearly all actives have a fitted effect of over 55% in size
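Chicken DT40 Tdp1-/- cells complemented with human TDP1, 400 cells/well, exposed to compounds plus 20 nM camptothecin for at least 48 h at 37 C; viability read as ATP content by CellTiter-Glo luminescence.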
HT1080-NT tox – kills 2HG-producing HT-1080-NT fibrosarcoma cells | HT-1080-NT fibrosarcoma viability, CellTiter-Glo ATP luminescence, 48 h | Potency, µM (series often up to 46.1 µM), for the others: at the highest dose activity, negative = less viability, usual class: cytotoxic | 360,000 tested, 1.6% active;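 further: NT is the 2HG producing partner of a matched IDH1 knockdown line; potency means the concentration at half of the fitted maximal effect; 0% = DMSO-treated cells and -100% = media-only wells without cells; nearly all actives have a fitted effect of over 55% in size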
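Viability by CellTiter-Glo luminescence after 48 h compound exposure at 37C of HT-1080-NT cells (750/well, RPMI, 5% FBS). % activity scaled between DMSO wells and medium-only wells, then curve-fitted and categorized by curve class.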
ELG1 DNA repair – blocks ELG1-dependent DNA repair in HEK293T cells; HEK293T ELG1-luciferase reporter, luminescence, 16 h; DNA damage induced by 5-fluorouridine; Potency, µM (series often up to 46.1 µM), for the others: top-dose activity change, negative = inhibition, usual class: inhibitors; 330,000 tested, 2.3% active; further: potency means the concentration at half of the fitted maximal effect; nearly all actives have a fitted effect of over 55% in size
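5-Fluorouridine DNA damage + compound/DMSO, 2,000 cells/well, 16 h, 37 °C/5% CO2. ONE-Glo, 30 min RT, luminescence. Readout = decrease in reporter signal.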
DT40 TDP1 no CPT – qHTS for Inhibitors of human tyrosyl-DNA phosphodiesterase 1 (TDP1): qHTS in cells in absence of CPT; DT40 Tdp1-/- hTDP1 cells, no CPT, ATP luminescence, 48 h; Potency, µM (doses to about 46.2 µM), without a hit: top-dose activity change, negative = growth inhibition, actives largely listed as inhibitors; 420,000 tested, 15% active; AID 686978, 2013; further: potency means the concentration at half of the fitted maximal effect; nearly all actives have a fitted effect of over 55% in size
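Growth of hTDP1-complemented DT40 Tdp1-knockout cells is measured by ATP luminescence after at least 48 hr compound exposure at 37 °C, with DMSO substituting for the 20 nM CPT used in the parallel screen.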
* marks the source's active call; other numbers are inactive results; ? = inconclusive; nt = not tested or not shown; [ ] = remark or other dose. Unless noted, the call rests on the fitted dose curve; in most records, active means well fitted curve in the direction sought with a large enough effect; inconclusive means small, poorly fitted or top-dose-only effect, or another doubt; inactive means no such curve, though single readings can be large; an effect the other way counts as inactive or inconclusive. Unless noted, on the % scale 0 is the no-effect control and ±100 the full control effect.

SMILES | IL-1B inflam inh | HT1080 IDH1KD tx | TDP1 cell CPT | HT1080-NT tox | ELG1 DNA repair | DT40 TDP1 no CPT
CCCCCCCCCC[n+]1cccc2c3ccccc3ccc21 | 0 | 2.3µM* | 0.33µM* | 4.1µM* | 2.3µM* | 0.15µM*
CN(CCc1ccccc1)C(=O)c1ccc(NC(=O)Cc2ccc(NC(=O)C3CCN(C(=O)C4CCC4)CC3)cc2)cc1 | ? | -18% | ? | -6% | nt | 10µM*
Nc1c(C(=O)CSc2nnc(Cc3ccccc3)o2)c(=O)[nH]c(=O)n1C1CC1 | 10 | 10% | -1% | 0% | -12% | -21%
Cc1ccc(NC(=O)Cn2c(=O)n(CCc3ccccc3)c(=O)c3c4c(sc32)CCCC4)c(C)c1 | nt | nt | 5% | nt | nt | 5%
COC(=O)Cn1c(C)c(/C=C/c2cc[n+](C)cc2)c2ccccc21 | 31 | 1% | ? | 4% | 2% | 16µM*
COc1ccc(C2CC(=O)C=C3c4ccc(OC)cc4CCC32)cc1 (stereo unspecified) | 20 | 12% | ? | 11% | nt | 26µM*
Cc1cc(OCc2cc(C(=O)N(C)CCc3cnn(C)c3)no2)cc(C)c1Cl | -59* | -23% | 13µM* | -13% | ? | 21µM*
Cc1ccccc1NC(=O)CSc1nc(-c2cccs2)nc2cc(=O)[nH]n12 | nt | nt | 1% | nt | nt | 1%
CCN1CCc2c(sc(NC(=O)c3ccc(S(=O)(=O)N4CC(C)OC(C)C4)cc3)c2C(N)=O)C1 (stereo unspecified) | 8 | -21% | -2% | -20% | 3% | -5%
C[N+](C)(C)CCNC(=O)c1ccccc1 | 0 | 1% | -3% | 18% | nt | -4%
CC(=O)c1ccc(NC2=NS(=O)(=O)c3ccccc32)cc1 | nt | nt | 4% | nt | nt | -14%
Cc1cccc(C(=O)NNC(=O)CSc2nnc(C3CC3)n2C)c1 | -11 | 15% | 18% | -2% | 9% | 17%
Clc1ccc(CNCCC2=CCCCC2)cc1 | -76* | -21% | -18% | 6% | -15% | -21%
CC1=C(c2ccc(Cl)cc2)[N+](=O)C(C)(C)N1[O-] | -3 | 7% | 16µM* | -5% | 10% | ?
CCC(=O)N1CCN(c2ccccc2NC(=O)Cc2ccc(Cl)cc2)CC1 | 0 | -28% | -15% | -18% | -2% | 23µM*
COc1ccc(CNc2nc3ccccc3n2Cc2ccc(Cl)cc2)cc1OC | -89* | 16µM* | 16µM* | 21µM* | -13% | 13µM*
O=S(=O)(c1ccccc1)N1CCN(C(=S)Nc2ccc(F)cc2)CC1 | -10 | 0% | -3% | 1% | 3% | -11%
COc1ccc(S(=O)(=O)N2CCCN(CC(=O)Nc3ccc(OC)cc3OC)CC2)cc1 | nt | nt | ? | nt | nt | 12µM*
Cc1cc(C)cc(-n2c(SCC(=O)N3CCCCCC3)nc3c([nH]c4ccccc43)c2=O)c1 | nt | nt | 1% | nt | nt | 6%
Cc1cccc(C(=O)Nc2ccc(OCc3cc(=O)n4ccsc4n3)cc2)c1 | nt | nt | -29% | nt | nt | -23%
O=C(Nc1ccc(-c2nc3cccnc3s2)cc1)c1ccc(Br)o1 | 2 | -5% | 12µM* | 19% | ? | 8.2µM*
c1ccc2c(Nc3ccc(N4CCOCC4)cc3)nc(N3CCOCC3)nc2c1 | -70* | ? | ? | ? | 9.2µM* | 21µM*
COC(=O)C1CCN(C(=O)COC(=O)CSc2ccc(C(N)=O)cc2[N+](=O)[O-])CC1 | 22 | 11% | 12% | 5% | 22% | -3%
COCCOC(=O)N1CCCCC1c1cc(C(=O)NCc2ccc(Cl)c(Cl)c2)no1 (stereo unspecified) | -15 | -12% | 15µM* | 1% | nt | ?
Cc1cc(C)nc(NC(=S)Nc2ccc(Br)cc2Cl)c1 | 0 | 5% | 6.5µM* | 6% | 13% | 6.5µM*
SMILES | IL-1B inflam inh | HT1080 IDH1KD tx | TDP1 cell CPT | HT1080-NT tox | ELG1 DNA repair | DT40 TDP1 no CPT
Cc1ccc(Cl)cc1-n1ncc2c(N3CCC(C)CC3)ncnc21 | nt | nt | 23µM* | nt | nt | 9.2µM*
CC(C)(C)OC(=O)N(CCc1ccccc1)Cc1ccc(OCc2cccc(NC(=O)C3CCC3)c2)cc1 | 0 | -5% | 21µM* | 1% | nt | 15µM*
COc1ccc(-c2cc(NC=O)c3ncc(-c4cccc(C(=O)NCCN(C)C)c4)n3c2)cn1 | -26 | -18% | ? | -26% | nt | ?
Cc1ccc(Cl)cc1N1CCN(S(=O)(=O)c2ccc3c(c2)CCN3C(=O)C2CCC2)CC1 | nt | nt | 0% | nt | nt | 0%
Cc1ccc(NC(=O)C2(C)CCCN2C)cc1C (stereo unspecified) | 15 | ? | -1% | 12% | nt | -2%
COC(=O)C[C@H]1CC[C@@H](NC(=O)c2ccncc2)[C@@H](CO)O1 | 16 | 18% | 4% | 24% | nt | 1%
CCNC(=O)C1CC(=O)N(CCCc2ccccc2)C(=Nc2ccccc2)S1 (stereo unspecified) | 9 | 1% | ? | 2% | 0% | -26%
Cc1c(NC(=O)C(=O)/C=C(\O)c2ccc(Cl)cc2)c(=O)n(-c2ccccc2)n1C | -56* | -4% | 3% | -2% | 2% | -8%
Cc1cc(/C=C(\C#N)C(=O)Nc2ccccc2)c(C)n1-c1ccc(F)cc1 | nt | nt | -8% | nt | nt | 2%
COc1cc(-c2cc(C(=O)Nc3ccc(O)cc3)c3ccccc3n2)cc(OC)c1OC | -52* | ? | 10µM* | ? | 5.8µM* | ?
COc1cccc(-c2cc(C(F)(F)F)n3ncc(C(=O)O)c3n2)c1 | 7 | 20% | 4% | 17% | -3% | -6%
Nc1nc(SCC(=O)NCc2ccco2)[nH]c(=O)c1-c1ccccc1 | 28 | 14% | -7% | -3% | -2% | -8%
Cc1ccc(-c2nc(N)s[n+]2-c2ccccc2)cc1 | -5 | 6% | ? | 3% | ? | ?
Cc1cccc(NC(=O)CSc2nnc(CNC(=O)c3c(F)cccc3Cl)o2)c1C | nt | nt | 6% | nt | nt | -23%
Cc1cccc(CNC(=O)Cc2csc3ccccc23)c1 | nt | nt | 14% | nt | nt | -21%
CC(C)(C)c1ccc(CN(Cc2ccco2)Cc2nnnn2C2CCCC2)cc1 | -8 | ? | 21µM* | -2% | -4% | 15µM*
c1ccc(-c2csc3ncnc(NCc4ccccn4)c23)cc1 | 41 | -2% | 12µM* | -5% | 12µM* | 9.2µM*
